Among all 65,000 compounds or so, about 45 (0.07%) were called active. The full list was thinned out, with actives kept by preference. Values without a mark were called inactive.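 Rule for the calls: active = inhibition above the mean of compound-free control plate wells plus 3 SD (cut at about 14% in these data); inactive = the rest.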
target: Collagenase 3 (Homo sapiens) (UniProt P45452); experiment: inhibition of MMP13 collagenase activity – biochemical, FRET peptide cleavage, primary screen (AID 570); details: MMP-13 fTHP FRET cleavage, Mca fluorescence; at 4 µM; active compounds read high;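 note: 0% = DMSO wells and 100% = wells with reference MMP-13 inhibitor after basal subtraction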

Structure (SMILES) | inhibition [%]
COCCCNC(=O)C1CC(=O)N(c2ccc(C)cc2)C1 (stereo not drawn) | -1.3
CN(Cc1ccccc1)Cc1ccccc1F | 0.3
Cc1noc(C)c1S(=O)(=O)N1CCCC(C(=O)Nc2nccs2)C1 (stereo not drawn) | 6.5
CNC(=O)CSc1nnnn1-c1ccc(C)cc1C | 1.5
COc1ccccc1CNC(=O)C1CCCN(S(=O)(=O)c2cccc3cccnc23)C1 (stereo not drawn) | 2.1
CCCn1c(SCC(=O)N2CCc3ccccc32)nnc1-c1ccncc1 | -0.9
COc1ccc(-n2nnc3c(=O)n(CC(=O)OCc4ccccc4)cnc32)cc1 | 1.8
CCOc1ccc(OCC)c(NC(=O)CN(C)S(=O)(=O)c2cccc3nsnc23)c1 | -2.8
CCN1C(=O)/C(=C\N2CCN(c3ccccc3)CC2)SC1=S | 3.4
CCn1cc(C(=O)N2CC=C(c3ccccc3)CC2)c(=O)c2ccc(C)nc21 | 0.8
Cc1cccc(-n2c(Cc3cc(=O)[nH]c(=O)[nH]3)nnc2SC(C)C)c1 | 2.4
CCN1CCN(Cc2nc3c(c(=O)n(C)c(=O)n3C)n2CC(=O)c2ccccc2)CC1 | -8.7
Nc1nonc1-c1noc(-c2ccc(Br)o2)n1 | -4.4
COc1cccc(-c2nnc(N(C)C(=O)c3ccno3)s2)c1 | -8.4
O=C(Nc1ccc2c(c1)OCCO2)C1CCCN(c2ncccn2)C1 (stereo not drawn) | 4.5
C=CCNC(=O)c1cc(-c2ccccc2O)on1 | 6
O=C(COc1ccccc1)N1CCc2ccccc2C1 | 1.4
O=C(NCCN1CCOCC1)[C@H](Cc1ccccc1)N1C(=O)c2ccccc2C1=O | 0.6
Cc1cc(C)c(C#N)c(SCc2ccc3c(c2)OCO3)n1 | 3.3
O=C(CSc1n[nH]c(-c2cccnc2)n1)Nc1ccnc2ccccc12 | -1.2
COC(=O)c1ccc(S(=O)(=O)c2ccc(C(=O)OC)s2)s1 | -1.3

Structure (SMILES) | inhibition [%]
CC12CN3CC(C)(CN(C1)C3c1ccc(Cl)cc1Cl)C2=O (stereo not drawn) | 6.8
COc1ccc(OC)c(NC(=O)CCN2CCC(C)CC2)c1 | 3.7
CCCC(C(=O)N1CCOCC1)N1C(=O)C2C3C=CC(C3)C2C1=O (stereo not drawn) | 4.6
Cc1ccccc1C(OCC(O)CN1CCCCC1CCO)c1ccccc1 (stereo not drawn) | 1.3
Cc1oc(-c2cccc(Cl)c2)[n+]([O-])c1C | -6.2
C=CCn1c2ccccc2c2nnc(SC(CC)C(=O)Nc3nc(C)c(C(=O)OCC)s3)nc21 (stereo not drawn) | 2.6
Cc1nonc1OCCn1nnnc1N | -19.6
Cc1ccc(S(=O)(=O)Cn2nnnc2CN2CCN(Cc3ccc4c(c3)OCO4)CC2)cc1 | -3.7
COc1ccccc1N1CC(O)=C(c2nc3ccccc3s2)C1=N | -5.8
CC1(C)CC(=O)C(C=NCc2cccnc2)=C(O)C1 | 2.8
Cn1c(/C(C#N)=C2/CCCCCN2)nc2ccccc21 | 12.4
CN(C)CCOC(=O)C(c1ccccc1)C1(O)CCCC1 (stereo not drawn) | 3.8
Cc1ccc(Cc2cncc(O)c2)cc1S(=O)(=O)O | 1.3
COc1ccc(N2CCN(C(=O)CSc3nnc4ncccn34)CC2)cc1 | 4.1
Cc1ccc(-c2noc(CSc3nnc(-c4ccccc4)n3C)n2)cc1 | 7.2
CC(C)C[C@H](NC(=O)[C@@H]1O[C@H]1C(=O)O)C(=O)NCCCCN=C(N)N | 0.7
CC(C)(C)c1ccc(C(=O)CSc2ncn[nH]2)cc1 | 1.3
COc1ccc(S(=O)(=O)N2CCCCC2)cc1Br | 3.3
CCc1nnc(NC(=O)c2nc3nccc(C)n3n2)s1 | 1.3
COc1ccccc1OCCC(=O)OCC(=O)NC(=O)NC(C)(C)C | 3.7
COCCNCCOCCOc1cccc(OC)c1 | -0.9

Structure (SMILES) | inhibition [%]
NC(CSC12CC3CC(CC(C3)C1)C2)C(=O)O (stereo not drawn) | 2.6
COc1ccc(C2C(C(=O)N3CCN(c4ccc(OC)cc4)CC3)c3ccccc3C(=O)N2C)cc1 (stereo not drawn) | 2.8
O=C(CCCN1C(=O)CCC1=O)Nc1ccc(Cl)c(C(F)(F)F)c1 | 1.9
CCc1nnc(NC(=O)CSc2nnc(Cc3ccccc3)n2-c2ccc(OC)cc2)s1 | 3.3
O=C(CN1CCN(c2ncc(C(F)(F)F)cc2Cl)CC1)Nc1ccc2c(c1)OCO2 | 2.7
Cn1c(=O)c2c(nc(SCCNS(=O)(=O)c3ccccc3)n2C)n(C)c1=O | -2.9
OCc1n[nH]c(CO)n1 | -2.9
O=C(CN(CC1CCCO1)C(=O)CNS(=O)(=O)c1ccccc1)NCc1ccccc1 (stereo not drawn) | -0.3
COc1ccc(CN2CN(C(C)C)CSC2=S)cc1 | 1
COc1ccccc1N(C(=O)Cn1nnc2ccccc21)C(C(=O)NCc1ccco1)c1ccc(C)o1 (stereo not drawn) | 7.4
Cc1ccsc1-c1nc(CSCC(=O)NCCN2CCCC2)c(C)o1 | -72.5
O=C1Nc2c(Br)cc(Br)cc2C1(O)N1CCOCC1 (stereo not drawn) | -2.4
O=c1ccn(Cc2ccccc2Cl)cc1 | 0.5
Cc1nc2ccccc2c2oc(C(=O)NCC3CCCO3)cc12 (stereo not drawn) | -8.8
CCN(CC)Cc1c(C(=O)OC)nnn1-c1nonc1N | -0.9
CC(C)(C)n1nnnc1C(c1ccc2ncccc2c1)N1CCSCC1 (stereo not drawn) | -2.5
COc1ccccc1NC(=O)CSc1nnc(-c2ccoc2C)n1CCc1ccccc1 | -3.7
CC1CCN(C(=O)Cn2cc(C(=O)c3ccco3)c3ccccc32)CC1 | -1.8
COc1cc(C(O)c2nc3ccccc3n2C)cc(OC)c1OC (stereo not drawn) | 1
Cc1nc(CNS(=O)(=O)c2cccnc2)cs1 | 2.4
CN(C)/C=C/c1c(C#N)c(=O)ncn1Cc1ccccc1 | 2.5

From PubChem BioAssay AID570 (The Scripps Research Institute Molecular Screening Center, 2006)
